# Most compounds without a hit are left out; they make up all but 2.9% or so of the library.
# SNCA expr inh – inhibitors of alpha-synuclein (SNCA) gene expression. AID 1671194. Potency, µM (top dose mostly 57.2 µM), for inactives: at the highest dose activity change, negative = inhibition, actives largely listed as inhibitors. HEK-293 SNCA-luciferase knock-in, luminescence, 24 h. 0.17% of 140,000 active;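 note: potency is the fitted concentration of half-maximal effect; plate controls were DMSO cells for no effect and cell-free wells for full effect; nearly all actives have a fitted effect of over 45% in size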
# KDM5B inh – blocks human KDM5B histone demethylase activity | KDM5B demethylase, FDH-coupled NADH fluorescence (FDH is formaldehyde dehydrogenase) | Q9UGL1 | Potency, µM (highest dose often 57.7 µM), most hits filed as inhibitors | 2.6% of 220,000 active; note: potency is the fitted concentration of half-maximal effect; 0% is about no effect; nearly all actives have a fitted effect of over 70% in size
#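 KDM5BΔAP (200 nM final) in 50 mM HEPES pH 7.5, 0.01% Tween-20 was preincubated 10 min at RT with compound over a concentration range. Substrate mix (H3K4me3 12.5 µM, α-KG 25 µM, Fe²⁺, ascorbate, NAD⁺, FDH) was added, and NADH fluorescence change over 30 min gave dose-response curves.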
# HEK293 viab – counter-screen for SNCA expression inhibitors: cell viability; Potency, µM (top dose mostly 57.1 µM), for inactives: at the highest dose activity change, negative = cytotoxicity, hits mostly cytotoxic; 0.12% of 150,000 active; HEK-293-SNCA-luc viability, GF-AFC fluorescence, 24 h;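 note: potency is the fitted concentration of half-maximal effect; 0% = DMSO-treated cells and -100% = medium-only wells without cells; nearly all actives have a fitted effect of over 30% in size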
#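 Cytotoxicity counterscreen: after 24 h compound treatment of genome-edited SNCA-luciferase HEK-293 cells, live-cell protease substrate GF-AFC read by fluorescence after 30 min; activity scaled between DMSO (0%) and medium-only (-100%), curves Hill-fitted.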
# IP6K1 inh – blocks human inositol hexakisphosphate kinase 1; IP6K1 kinase, ADP-Glo luminescence, 2 h; active compounds read low; AID 1645851; Q92551; activity change, % (series mostly up to about 58 µM); 0.81% of 140,000 active; in the data active = activity change below about -25%; note: % is set by controls: 0 for no effect and ±100 for the full control effect
#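 ADP-Glo luminescence measures ADP made by human IP6K1 during a 2 h RT reaction with ATP/IP6 (mix at 1.3 mM/130 uM); top library doses 57.5 and 19.1 uM final.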
# Starred values were filed as active, the others as inactive; i = inactive; ? = inconclusive; · = no result given; [ ] = another dose, or the depositor's remark. Unless noted, calls come from the whole dose curve; as a rule, active = well fitted curve in the direction sought with a large enough effect; inconclusive = small, poorly fitted or top-dose-only effect, or another doubt; inactive = no such curve, though single readings can be large; an effect the other way counts as inactive or inconclusive.
SMILES,SNCA expr inh,KDM5B inh,HEK293 viab,IP6K1 inh
CC(C)(C)C(=O)N1CCCN(c2nc3ncccc3o2)CC1,-6%[87.6 µM],35µM*,9%[87.6 µM],-10
O=C(Cc1n[nH]c(=O)c2ccccc12)NCC(=O)N1CCN(c2ccccc2)CC1,·,i,·,·
Cc1ccc2oc(=O)cc(CN3CCN(Cc4ccccc4)CC3)c2c1,·,i,·,·
Cc1cc(-c2nccc3c(=O)cc(N(C)C)oc23)ccn1,45%[87.6 µM],32µM*,6%[87.6 µM],-6
CNc1ncccc1C(=O)N1CC[C@@H](c2ccc3c(c2)OCO3)[C@H](O)C1,?,28µM*,-16%,33
Cn1c(=O)c2c(-c3ccccc3)n(CCCO)cc2n(C)c1=O,48%,?,-14%,2
O=C(c1ccc(F)cc1F)N1CCC2(CC1)OCC(C(=O)N1CCCC1)N2C(=O)c1ccccc1 (centres undefined),-11%,i,6%,-1
Cc1ccc(-c2ccc3nnc(CNC(=O)c4ccccc4F)n3n2)cc1C,48%,28µM*,-5%,-7
COc1cc(C(=O)Nc2nnc(C3CC3)s2)cc(Cl)c1OCCC(C)C,·,i,·,·
CN1Cc2ncnc(NCC3CC3)c2CN(c2ccc(Cl)cc2)C1=O,-8%,i,-2%,-8
c1cncc(-c2ccnc(N3CCCOC(Cn4cccn4)C3)n2)c1 (centres undefined),-16%,25µM*,-3%,-17
COc1ccc(CNC(=O)c2ccc(Cn3ccn4nc5c(c4c3=O)CCCC5)cc2)c(OC)c1,?,?,5%,-7
Cc1ccc(-c2nc(C(=O)NCc3ccc(F)cc3Cl)no2)cc1,11%,i,10%,4
CC(C)NC(=O)c1cc(-c2ccc(F)cc2)nc2c1cnn2C,·,·,·,-4
COc1ccc(CN2CCNc3cnc(Oc4ccccc4)cc3C2)cc1O,6%[87.6 µM],?,1%[87.6 µM],9
COc1ncccc1-c1nc(N2CCOCC2)cc2c1CN(CC(F)(F)F)C2=O,12%[87.6 µM],?,-11%[87.6 µM],16
N#Cc1ccccc1CN1CCCCCCNC(=O)[C@@H]2C[C@@H](C(=O)N3CCc4ccccc4C3)C[C@@H]21,?,20µM*,?,-5
COC[C@@H]1CN(c2cnccn2)C[C@H]1C(=O)NCc1ccccn1,-8%,?,-4%,9
COc1cccc(CC2(CO)CCCN(c3ccc(-c4nccn4C)nn3)C2)c1 (centres undefined),-13%,20µM*,?,5
CC(=O)Nc1cccc(-c2nccc3c(=O)cc(-c4ccncc4)oc23)c1,1%[87.6 µM],?,-4%[87.6 µM],-15
CCOC(=O)CN1CCN(C(=O)CCc2cc3cc(OC)ccc3[nH]c2=O)CC1,?,32µM*,?,23
CC(C)(C)n1cc(-c2cc(C(=O)N3C[C@H]4CC[C@H]3C4)c3ccccc3n2)cn1,23%,32µM*,-12%,34
Cn1nc(C(=O)N2CCc3nc4cc[nH]n4c(=O)c3C2)c2ccccc21,48%,32µM*,4%,6
CCOc1ccc(-c2cc3c(=O)n(CCNC(=O)c4ccc(C)cc4)ccn3n2)cc1,106%,i,7%,-2
c1cncc(-c2nc(Sc3nnnn3C3CC3)c3ccccc3n2)c1,·,i,·,·
COCCCNC(=O)c1cccc2c1CCN2C(=O)Nc1cccc(C)c1,3.5µM*,i,-6%,-6
CCc1c(C(=O)c2ccc[nH]2)oc2ccc(F)cc12,·,i,·,·
CCc1nc(N2CCOCC2)ncc1C(=O)O,-2%,25µM*,3%,-21
O=C(NCc1ccc(Cl)cc1)c1ccc2ccnn2c1,-4%[87.6 µM],35µM*,-5%[87.6 µM],-1
O=C(CCCc1ccccc1)NCc1nnc2cc(-c3nc(C4CC4)no3)ccn12,14%,28µM*,-1%,33
